The values that follow come from PubChem BioAssay (NCATS).

Molecules are shown by their SMILES. Where “and” joins values, the source holds several entries; their conditions need not be identical. Equal entries are not always repeated. Results filed as inconclusive are left out. Calls of active or inactive are those of the source. Unless noted, calls come from the whole dose curve; as a rule, active = well fitted curve in the direction sought with a large enough effect; inconclusive = small, poorly fitted or top-dose-only effect, or another doubt; inactive = no such curve, though single readings can be large; an effect the other way counts as inactive or inconclusive.

A short description of assay [1]: qHTS profiling for inhibitors of Plasmodium falciparum (3D7) proliferation (AID 743322).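 Note: infected erythrocytes exposed to compound for 72 h before lysis; 100% = DMSO vehicle wells and 0% = 0.29 µM artemisinin.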 To be noted: P. falciparum 3D7 proliferation; at 28.7 µM (top of the series) unless noted. Put shortly:
(§1)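 Erythrocytes infected with P. falciparum (0.3% parasitemia, 2.5% hematocrit) incubated with compounds 72 h at 37 C, 5% CO2. Lysis with saponin/Triton buffer containing SYBR Green I, overnight at room temperature in the dark; DNA fluorescence (485/535 nm) normalised to 0.29 uM artemisinin and DMSO.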
Background: Quantitative high-throughput screening tests each substance at several concentrations.

The nature of assay [2]: qHTS profiling for inhibitors of Plasmodium falciparum (DD2) proliferation (AID 743323; call rule not given here). To be noted: lower = more inhibition; at 28.7 µM (top of the series) unless noted. Put shortly: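 1536-well qHTS; infected RBCs 0.3% parasitemia/2.5% Hct final; cpd 72 h 37 C 5% CO2; lysis buffer + SYBR Green I, o/n RT dark; FI 485/535; norm. to 0.29 uM artemisinin and DMSO, plate-stack corrected.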

The nature of assay [3]: qHTS profiling for inhibitors of Plasmodium falciparum (HB3) proliferation (AID 743324).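 Note: 100% = DMSO vehicle wells and 0% = artemisinin-treated control wells.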 To be noted: Plasmodium falciparum HB3 blood-stage proliferation; at 28.7 µM (top of the series) unless noted. Put shortly: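 P. falciparum HB3 grown in erythrocytes (0.3% parasitemia, 2.5% hematocrit final) with compound for 72 h at 37 C, 5% CO2. Parasite DNA detected by SYBR Green after saponin/triton lysis overnight; normalized to 0.29 uM artemisinin and DMSO.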

Assay [4] is described as follows: qHTS profiling of the MIPE4 collection as inhibitors of Plasmodium falciparum (3D7) proliferation (AID 743344; call rule not given here;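 note: scaled between DMSO vehicle wells and 0.29 µM artemisinin as full inhibition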). To be noted: P. falciparum 3D7 in erythrocytes, SYBR Green DNA fluorescence, 72 h; at 28.5 µM (top of the series) unless noted. The method, boiled down: as §1
Assay [5] can be described thus: qHTS profiling of the MIPE4 collection as inhibitors of Plasmodium falciparum (DD2) proliferation (AID 743345; call rule not given here). To be noted: P. falciparum Dd2 in erythrocytes, SYBR Green DNA, 72 h; at 28.5 µM (top of the series) unless noted. Put shortly: as §1
The nature of assay [6]: qHTS profiling of the MIPE4 collection as inhibitors of Plasmodium falciparum (DD2) proliferation (Rep 2) (AID 743346; call rule not given here). The conditions noted are these: P. falciparum Dd2 in erythrocytes, SYBR Green DNA, 72 h; at 28.5 µM (top of the series) unless noted. The method, boiled down: as §1
Assay [7] is described as follows: qHTS profiling of the MIPE4 collection as inhibitors of Plasmodium falciparum (HB3) proliferation (AID 743347; call rule not given here;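 note: plate controls were DMSO vehicle wells for no effect and artemisinin wells for full effect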). To be noted: P. falciparum HB3 in erythrocytes, SYBR Green DNA, 72 h; at 28.5 µM (top of the series) unless noted. Put shortly:
as §1

Assay [8] in a line: High-throughput drug toxicity screening in the BPDCN cell line Gen2.2 (AID 1224824; call rule not given here;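 note: cells exposed to compounds for 48 h before reading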). The conditions noted are these: Gen2.2 BPDCN cells; at 45.8 µM (top of the series) unless noted. Put shortly: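 Gen2.2, 500 cells/well, phenol red-free RPMI/10% FBS/Pen-Strep; 48 h cpd, 37 °C/5% CO2; CTG lum, 15 min RT. Norm: DMSO = 100%, bortezomib 9.2 uM final = 0%.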
The nature of assay [9]: High-throughput drug toxicity screening in the BPDCN cell line Cal-1 (AID 1224825; call rule not given here). To be noted: Cal-1 BPDCN cell viability, qHTS; at 45.8 µM (top of the series) unless noted. The method, boiled down:
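500 Cal-1 cells/well, RPMI + glutamine + 10% FBS (phenol red-free); cpd added by pin tool; 48 h, 37C, 5% CO2; CTG 15 min RT, lumi read. Normalised: DMSO 100%, bortezomib 9.2 uM 0%.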

Assay [10] is described as follows: qHTS assay for measurement of the activity of small molecule inhibitors on Zika virus induced Caspase-3 activity in human iPSC derived neural progenitor cells (hNPCs) (AID 1224857). Note: % of control where 0% means no effect; nearly all actives have a fitted effect of over 65% in size. The method, boiled down:
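Quantitative HTS format: human iPSC neural progenitors, 1 h compound pretreatment, ZIKV 2 FFU/cell for 6 h at 37 C. Percent inhibition derived from luminescent caspase-3/7 signal between uninfected and infected controls.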

A short description of assay [11]: qHTS assay for measurement of the activity of small molecule inhibitors on Zika virus induced Caspase-3 activity in human astrocytoma cells (AID 1224859).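 Note: plate controls were ZIKV-infected untreated cells for no effect and uninfected cells for full effect.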 Put shortly:
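Readout is luminescence from Caspase-Glo 3/7 added after a 6 h ZIKV infection (2 FFU/cell) of compound-pretreated (1 h) SNB-19 cells; data expressed as % inhibition versus uninfected and infected wells.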

A short description of assay [12]: qHTS Screen of the MIPE 4.0 Collection Against Ewings Sarcoma (RDES) (AID 1259252). Note: nearly all actives have a fitted effect of over 35% in size. Note: potency is the fitted concentration of half-maximal effect. The method, boiled down: (§2)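 After a 4 h attachment period in RPMI/5% FBS, cells were pin-dosed with test compounds; DMSO served as negative and 9.2 uM bortezomib (final) as positive control. Luminescent CellTiter-Glo signal at 48 h defined viability.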
Assay [13] in a line: qHTS Screen of the MIPE 4.0 Collection Against Ewings Sarcoma (TC71) (AID 1259253). Note: nearly all actives have a fitted effect of over 40% in size. Note: potency is the fitted concentration of half-maximal effect. Put shortly: as §2
A short description of assay [14]: qHTS Screen of the MIPE 4.0 Collection Against Ewings Sarcoma (EW8) (AID 1259255).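 For viability: 100% = DMSO-treated cells and 0% = medium-only wells without cells.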 Note: nearly all actives have a fitted effect of over 35% in size. Note: potency is the fitted concentration of half-maximal effect. Put shortly: as §2
Assay [15] can be described thus: qHTS Screen of the MIPE 4.0 Collection Against Ewings Sarcoma (TC32) (AID 1259256). Note: nearly all actives have a fitted effect of over 45% in size. Note: potency is the fitted concentration of half-maximal effect. Put shortly: as §2
Assay [16] is described as follows: qHTS assay to identify small molecule inhibitors of chordoma cells - UCH-1 (AID 1259355). Note: % is set by controls: 0 for no effect and ±100 for the full control effect; nearly all actives have a fitted effect of over 55% in size. The method, boiled down:
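Seed 800 cells per well; incubate overnight at 37 C, 5% CO2. Add test compounds (15 concentrations), then the auranofin–topoisomerase-agent combination. Incubate 48hr, add CellTiter-Glo, wait 30min, read luminescence.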

Assay [17] in a line: qHTS assay to identify small molecule inhibitors of chordoma cells - UCH-2 (AID 1259356). Note: % is set by controls: 0 for no effect and ±100 for the full control effect.

With `Cc1cc2c(C(C)C)c(O)c(O)c(C=O)c2c(O)c1-c1c(C)cc2c(C(C)C)c(O)c(O)c(C=O)c2c1O`, in assay [1], the remaining parasite growth % (stronger effect = lower value) is 5.05% and 5.11%. For the same compound, the activity, percent of control in assay [2] is 13.9% and 10.5%. Further, the remaining proliferation (% of control), lower = more inhibition in [3] was -0.222% and 1.83%. For the same compound, the parasite growth, % of DMSO control in assay [4] amounted to 8.6%. Moreover, the parasite growth remaining, % of DMSO control (lower = more inhibition) in assay [5] is 15%. The parasite growth, % of control (lower = inhibition) in assay [6] was 19.3%. For the same compound, in [7], the growth, % of control is 14.8%. The cell viability, % of control (lower = more cytotoxic) in [8] was determined as 14.5%. The viability (% of control) in assay [9] is 6.4%. For the same compound, the Potency entry in assay [10], in assay [11] and in assay [16] was “inactive” each time. The Potency is 10.5 µM (active) in [12], 13.2 µM (active) in assay [13], 11.8 µM (active) in assay [14] and 18.7 µM (active) in [15].
On to `CC(C)(C)NCC(O)c1ccc(O)c(CO)c1` (stereo not drawn), for which the cell viability, % of control (lower = more cytotoxic) in assay [8] was found to be 76%. For the same compound, in [9], the viability (% of control) came out at 113%. Further, the Potency result in assay [10], in assay [11], in assay [12], in assay [13], in [14] and in [15] was “inactive” throughout. In addition, the Potency entry in assay [16] is “inactive”. In addition, in assay [17], the outcome was inactive.
In assay [4], `Nc1ccc(S(=O)(=O)Nc2ccnn2-c2ccccc2)cc1` came in with a parasite growth, % of DMSO control of 93.3%. Further, the parasite growth remaining, % of DMSO control (lower = more inhibition) in assay [5] is 103%. For the same compound, the parasite growth, % of control (lower = inhibition) in [6] was determined as 86.8%. The growth, % of control in assay [7] turned out to be 94.4%. The cell viability, % of control (lower = more cytotoxic) in [8] came out at 153%. For the same compound, in assay [9], the viability (% of control) was 115%. The Potency entry in [10], in assay [11], in assay [12], in assay [13], in assay [14] and in [15] was “inactive” throughout. Further, the Potency result in assay [16] is “inactive”.
The compound `NCCCC(N)(C(=O)O)C(F)F` (stereo not drawn) yielded a parasite growth, % of DMSO control in assay [4] of 98%. In addition, the parasite growth remaining, % of DMSO control (lower = more inhibition) in [5] is 95.9%. In assay [6], the parasite growth, % of control (lower = inhibition) worked out at 157%. Moreover, the growth, % of control in assay [7] came out at 107%. In addition, the cell viability, % of control (lower = more cytotoxic) in [8] was found to be 77.2%. Besides, the viability (% of control) in [9] came out at 47.4%. The Potency entry in assay [10], in [11], in [12], in assay [13], in [14] and in assay [15] was “inactive” in each case. Besides, the Potency result in assay [16] is “inactive”.
As for `NC(=O)c1cnccn1`, the parasite growth, % of DMSO control in assay [4] was 97.3%. Further, in assay [5], the parasite growth remaining, % of DMSO control (lower = more inhibition) stood at 94.9%. Also, the parasite growth, % of control (lower = inhibition) in [6] was determined as 45.3%. Moreover, in assay [8], the cell viability, % of control (lower = more cytotoxic) is 146%. The viability (% of control) in assay [9] stood at 118%. The Potency result in [10], in [11], in [12], in assay [13], in [14] and in [15] was “inactive” throughout. The Potency entry in [16] was “inactive”.
In turn, `CCn1cc(C(=O)O)c(=O)c2cc(F)c(N3CCNC(C)C3)c(F)c21` (stereo not drawn) yielded a parasite growth, % of DMSO control in assay [4] of 49.1%. Besides, the parasite growth remaining, % of DMSO control (lower = more inhibition) in assay [5] was 68.3%. Further, the parasite growth, % of control (lower = inhibition) in assay [6] turned out to be 83.6%. Further, the growth, % of control in assay [7] is 91.5%. For the same compound, the cell viability, % of control (lower = more cytotoxic) in [8] turned out to be 176%. In addition, the viability (% of control) in assay [9] amounted to 107%. The Potency result in assay [10], in [11], in [12], in assay [13], in assay [14] and in [15] was “inactive” each time. In assay [16], the Potency result is “inactive”.
The compound `NC[C@H](O)c1ccc(O)c(O)c1` registered a parasite growth, % of DMSO control in [4] of 71.5%. Besides, the parasite growth remaining, % of DMSO control (lower = more inhibition) in assay [5] is 97.8%. Further, the parasite growth, % of control (lower = inhibition) in assay [6] was 78.3%. Besides, the cell viability, % of control (lower = more cytotoxic) in [8] came out at 132%. In [9], the viability (% of control) is 96.3%. The Potency result in [10], in assay [11], in assay [12], in [13], in assay [14] and in assay [15] was “inactive” each time. In [16], the Potency result was “inactive”.
As to `OC(CN1CCC(Cc2ccc(F)cc2)CC1)c1ccc(Cl)cc1` (stereo not drawn), the remaining parasite growth % (stronger effect = lower value) in assay [1] was 1.14% and 5.06%. The activity, percent of control in assay [2] is 1.06% and 4.92%. The compound further gave a parasite growth, % of DMSO control in assay [4] of 9.22%. For the same compound, the parasite growth remaining, % of DMSO control (lower = more inhibition) in [5] is 8.62%. Moreover, the parasite growth, % of control (lower = inhibition) in [6] was 19.9%. Besides, the cell viability, % of control (lower = more cytotoxic) in assay [8] stood at 156%. In addition, the viability (% of control) in assay [9] came to 99.3%. In addition, the Potency result in assay [10], in assay [11], in assay [12], in assay [13], in assay [14] and in [15] was “inactive” each time. The activity, negative = inhibition in [16] was 16.1% [at 9.21 µM] (inactive).
